Assay results as given in PubChem BioAssay.
Active and inactive are the calls of the source.

System: not listed separately
Assay: change in splice reporter luminescence, either direction, cell-based, HEK293, spliceosome inhibition project, primary screen (AID 1101);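 note: HEK293 cells carrying a splicing-competent luciferase reporter gene; test concentration not given here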
Details: HEK293 splicing luciferase reporter, 24 h, higher = more signal, called active from +8 up or from −8 down
With `COCCOC(=O)N1C(=O)[C@@]2(c3cc(C#CC4(O)CCCCCC4)ccc31)[C@H](C(=O)N1CCc3cc(OC)c(OC)cc3C1)[C@H]1C(=O)O[C@H](c3ccccc3)[C@H](c3ccccc3)N1[C@@H]2c1ccc(OCCO)cc1` the z-score was 0.058 (inactive).
In the case of `C=C(C(=O)CC[C@H](OC(=O)c1ccccc1-c1ccccc1C(=O)O)c1cccc(OCCO)c1)C(C)C`, the z-score is reported as -0.369 (inactive).
With `CC(C)c1ccc(NN2C(C(O)c3ccc(F)cc3)C=CC3C(=O)N(c4ccccc4)C(=O)C32)cc1` (configuration not stated) the z-score was -0.548 (inactive).
For `[N-]=[N+]=Nc1ccccc1C[C@@]1(C(=O)NCCN2CCOCC2)N=C(c2ccc(OCCCO)cc2)O[C@@H]1c1ccccc1N=[N+]=[N-]`, the z-score was -0.222 (inactive).
With `CCOC(=O)[C@@H]1CCCCN1C(=O)C(=O)OC` the z-score was 1.11 (inactive).
With `COc1ccccc1CN1C(=O)c2ccccc2[C@](Cc2ccccc2I)(C(=O)O)[C@@H]1c1ccc(CO)cc1` the z-score was -0.498 (inactive).
For `C=C[C@@H](OC)[C@H](OC(=O)Nc1ccc(OC)cc1)c1ccc(O)c(F)c1`, the z-score was -0.653 (inactive).

Molecular target: Fibroblast growth factor 10 (Homo sapiens) (UniProt O15520)
Sequence (O15520 whole entry, looked up): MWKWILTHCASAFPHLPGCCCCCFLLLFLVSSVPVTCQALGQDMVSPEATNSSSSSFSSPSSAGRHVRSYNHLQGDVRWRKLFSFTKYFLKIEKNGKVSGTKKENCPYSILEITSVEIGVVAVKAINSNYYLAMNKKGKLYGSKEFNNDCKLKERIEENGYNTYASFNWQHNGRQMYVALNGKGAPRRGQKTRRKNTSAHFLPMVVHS
Assay: compounds binding fibroblast growth factor 10 – biochemical, small-molecule microarray, 635 nm fluorescence, primary screen (AID 1102)
Details: FGF10 binding, fluorescence 635 nm, higher = more signal
Compound `O=C1C2C=CC(C(O)C3CC=CCC3)N(Nc3ccccc3)C2C(=O)N1c1ccccc1` (configuration not stated) has a composite z-score of 0.154.
For `[N-]=[N+]=Nc1ccccc1C[C@@]1(C(=O)N2CCOCC2)N=C(c2ccc(OCCCO)cc2)O[C@@H]1c1ccccc1`, the composite z-score was 1.36.
`CCC#CCN(Cc1ccccc1Br)[C@H](/C=C/C1CC1)[C@@H](O)Cc1ccccc1` showed a composite z-score of -0.924.
`Cc1ccc(F)cc1S(=O)(=O)N[C@@H]1CCN(Cc2ccc(Br)cc2)C1` showed a composite z-score of 0.69.
`CC1CC/C=C\[C@H]2OC34C=CCN(C(C)C)C(=O)[C@H]3N(CCO)C(=O)[C@@H]4C2C(=O)O1` (some centres not stated) gave a composite z-score of -0.309.
Work on `CCOC(=O)C[C@H]1[C@H](OC(=O)c2cc3ccccc3oc2=O)[C@@H](NC(=O)CC(C)C)c2cc(OCCCO)ccc2N1C(=O)c1ccc2ccccc2n1` yielded a composite z-score of 1.32.
`[N-]=[N+]=Nc1ccccc1C[C@]1(C(=O)NCCN2CCOCC2)COC(c2ccc(OCCCO)cc2)=N1` showed a composite z-score of 0.318.
Compound `COC(=O)[C@]1(CCS(=O)(=O)c2ccccc2)N=C(c2ccc(OCCCO)cc2)O[C@@H]1c1ccccc1N=[N+]=[N-]` has a composite z-score of 1.3.
`COc1ccc(CCNC(=O)[C@@H]2c3ccccc3C(=O)N(C3CCCCC3)[C@H]2c2ccc(CO)cc2)cc1` showed a composite z-score of 0.542.
With `O=C(NCc1ccc(F)cc1)[C@H]1C[C@H]2C(=O)NCC(=O)N2[C@H]1c1ccc(O)cc1` the composite z-score was 1.37.
`CC(c1ccccc1)C(O)C1C=CC2C(=O)N(C)C(=O)C2N1Nc1ccccc1` (configuration not stated) showed a composite z-score of 0.663.
For `COc1ccc(C#Cc2ccc3c(c2)[C@]2(C(=O)N3)[C@H](c3ccc(O)cc3)N3[C@H](c4ccccc4)[C@H](c4ccccc4)OC(=O)[C@H]3[C@@H]2C(=O)Nc2nc3ccccc3s2)cc1`, the composite z-score was 1.28.
For `CC1=C2[C@@H](CCc3ccccc3)OB(O)C[C@@H]2[C@@H]2C(=O)N(C)C(=O)[C@@H]2C1`, the composite z-score was 0.985.
For `COc1cccc(C)c1NC(=O)O[C@H]1[C@H](OC(=O)Nc2ccc3c(c2)OCO3)[C@@H](OC(=O)Nc2ccc3c(c2)OCO3)[C@@H](OC)O[C@@H]1CO`, the composite z-score was 1.46.
For `CC(C)N1C(=O)c2ccccc2[C@@H](C(=O)NCCN2CCOCC2)[C@@H]1c1ccc(CO)cc1`, the composite z-score was -2.1.
Work on `CCCCN1CC=CC23O[C@@H]4/C=C\CCCOC(=O)C4[C@H]2C(=O)N(CCO)[C@@H]3C1=O` (some centres not stated) yielded a composite z-score of -1.29.
Work on `CCCNC(=O)[C@@]1(C)c2ccccc2C(=O)N(c2ccc(C)cn2)[C@H]1c1ccc(CO)cc1` yielded a composite z-score of -0.779.
`N#Cc1ccc(NN2C(C(O)c3ccc(Br)cc3)C=CC3C(=O)N(c4ccccc4)C(=O)C32)cc1` (configuration not stated) gave a composite z-score of 0.65.
`O=C(O)[C@@H]1[C@@H]2C(=O)N(c3ccccc3)C(=O)[C@@H]2C[C@@H]1Sc1ccccc1` gave a composite z-score of -0.694.
For `CCCNC(=O)[C@@H]1c2ccccc2C(=O)N(Cc2ccc(OC(F)(F)F)cc2)[C@H]1c1ccc(CO)cc1`, the composite z-score was 0.402.
`COCCOC(=O)N1C(=O)[C@@]2(c3cc(C#CCCO)ccc31)[C@H](c1ccc(OCCO)cc1)N1[C@H](c3ccccc3)[C@H](c3ccccc3)OC(=O)[C@H]1[C@@H]2C(=O)Nc1nc2ccccc2s1` gave a composite z-score of 0.898.
`CN(C)C(=O)[C@]1(CCC(=O)OC(C)(C)C)N=C(c2ccc(OCCCO)cc2)O[C@@H]1c1ccccc1CN=[N+]=[N-]` gave a composite z-score of 0.518.
For `CCCC=C(CCC)[C@@H](NS(=O)(=O)c1ccc(C(F)(F)F)cc1)c1ccccc1`, the composite z-score was 0.0772.
In the case of `CCCCC(CC)C(O)C1C=CC2C(=O)N(C)C(=O)C2N1Nc1ccccc1` (configuration not stated), the composite z-score is reported as 0.304.
`COC(=O)c1c(CC[C@@H](CO)NC(=O)N2CCC[C@H]2Cn2cc(C3(O)CCCCC3)nn2)oc(C(C)=O)c1C(=O)OC` gave a composite z-score of 0.955.
Work on `C=CC[C@]1(C(=O)N2CCCCC2)N=C(c2ccc(OCCCO)cc2)O[C@H]1c1ccccc1CN=[N+]=[N-]` yielded a composite z-score of 1.21.
In the case of `COC(=O)[C@@]1(Cc2ccccc2)[C@H]2c3cc(C(=O)N4CCCC4)n(CCc4ccccn4)c3C[C@H]2CN1C(=O)c1ccccc1`, the composite z-score is reported as 0.874.
`C=CCNC(=O)[C@@H]1[C@H]2C(=O)O[C@H](c3ccccc3)[C@H](c3ccccc3)N2[C@H](c2ccc(O)cc2)[C@@]12C(=O)N(C(=O)OCCOC)c1ccc(C#CC3=CCCCC3)cc12` showed a composite z-score of 0.965.
`COCCOC(=O)N1C(=O)[C@@]2(c3cc(C#CC4(O)CCCCCC4)ccc31)[C@H](C(=O)N1CCc3cc(OC)c(OC)cc3C1)[C@H]1C(=O)O[C@H](c3ccccc3)[C@H](c3ccccc3)N1[C@@H]2c1ccc(OCCO)cc1` gave a composite z-score of 0.891.
For `C=C(C(=O)CC[C@H](OC(=O)c1ccccc1-c1ccccc1C(=O)O)c1cccc(OCCO)c1)C(C)C`, the composite z-score was 0.353.
In the case of `CC(C)c1ccc(NN2C(C(O)c3ccc(F)cc3)C=CC3C(=O)N(c4ccccc4)C(=O)C32)cc1` (configuration not stated), the composite z-score is reported as 1.07.
In the case of `[N-]=[N+]=Nc1ccccc1C[C@@]1(C(=O)NCCN2CCOCC2)N=C(c2ccc(OCCCO)cc2)O[C@@H]1c1ccccc1N=[N+]=[N-]`, the composite z-score is reported as 0.968.
For `CCOC(=O)[C@@H]1CCCCN1C(=O)C(=O)OC`, the composite z-score was 0.549.
Work on `COc1ccccc1CN1C(=O)c2ccccc2[C@](Cc2ccccc2I)(C(=O)O)[C@@H]1c1ccc(CO)cc1` yielded a composite z-score of 1.2.
Compound `C=C[C@@H](OC)[C@H](OC(=O)Nc1ccc(OC)cc1)c1ccc(O)c(F)c1` has a composite z-score of -0.076.
